Measurements published in PubChem BioAssay.
Values joined by “and” are separate entries in the source; they are usually repeats but may differ in a detail not shown here. Equal values may be shown once. Active and inactive are the calls of the source.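 Rule for the calls, unless noted: active = at least 20% inhibition of 6-phosphogluconate dehydrogenase activity; inactive = the rest.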

What was measured:
[1] = liver-stage malaria parasite growth inhibition, primary screen, cell-based, HepG2, luciferase luminescence, HepG2 viability (AID 624349; in the data active = parasite load remaining mostly below about 12%, no sharp cut-off; inactive = mostly above about 10%;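 note: 100% = mean of DMSO negative control wells on the same plate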); settings: P. berghei liver stage in HepG2, luciferase luminescence, concentration not given here; parasite load remaining: stronger effect = lower value; viability: measured here: HepG2 viability without parasites
[2] = target: 6-phosphogluconate dehydrogenase, decarboxylating (Homo sapiens) (UniProt P52209); experiment: 6PGD enzyme inhibitors, primary screen, biochemical, human, recombinant enzyme, NADPH absorbance (AID 1159550); settings: recombinant 6PGD, NADPH absorbance 341 nm; at 10 µM; stronger effect = higher value
[3] = differential killing of epithelial or mesenchymal cells, primary screen, imaging, PC-3E GFP, TEM4-18 mCherry, co-culture (AID 1345086;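 active = compounds killing one labelled cell type while sparing the other, by normalised counts and ratio limits, not self-fluorescent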;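 for all read-outs here: cells exposed to compound for 72 h before imaging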;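 for red/green cell ratio (normalised): normalised mesenchymal count divided by normalised epithelial count so high means epithelial killing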); settings: imaging cell counts, at 1 µM; for red/green cell ratio (normalised): actives lie on both sides, counts scaled to control wells, 1 = unselective
[4] = sensitizers of A549 cells to miR-34 induction, primary screen, imaging, A549 dox-inducible miR-34, nuclei and caspase counts (AID 1347080;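 active = compounds whose cell count with miR-34 switched on is under 0.7 times the count with it off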); settings: A549 miR-34 inducible, Hoechst nuclei count, 48 h
[5] = target: Mitogen-activated protein kinase 7 (Homo sapiens) (UniProt Q13164); experiment: ERK5 transactivation activators in reporter cells, primary screen, cell-based, HTS (AID 1508626;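 active = luciferase signal above three times the same-plate solvent-only control wells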;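 note: luciferase driven by Gal4-ERK5 fusion binding five Gal4 sites before minimal TATA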); settings: HeLa Gal4-ERK5 transactivation, 18 h, at 5 µM, stronger effect = higher value
[6] = viability rescue of complex I mutant cybrids, primary screen, cell-based, galactose medium, ATP luminescence (AID 1645843;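 active = z-score of at least 1.8 in each of two replicates, scored against plate mean and spread of sample wells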;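 note: positive z means more ATP and so rescue of galactose-driven cybrid death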); settings: complex I mutant cybrid cells, 72 h, stronger effect = higher value
[7] = target: NAD(+) hydrolase SARM1 (Homo sapiens) (UniProt Q6SZW1); experiment: SARM1 TIR NADase inhibitors, cell lysate, NAD-Glo luminescence (AID 1508614;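 active = compound whose remaining NAD level is above about 45 nM, limit read from the data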;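 note: higher remaining NAD means stronger inhibition of SARM1 NADase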); settings: SAM-TIR HEK293T lysate NADase, at 1 µM, stronger effect = higher value
[8] = measured here: epithelial PC-3E GFP cell survival
[9] = measured here: mesenchymal TEM4-18 mCherry cell survival
[10] = stronger effect = lower value, cell number ratio, induced over uninduced
[11] = measured here: relative caspase fold change +Dox/-Dox
[12] = measured here: total cells with miR-34 induction, stronger effect = lower value
[13] = measured here: total cells without miR-34 induction

Sequence of Mitogen-activated protein kinase 7 (Homo sapiens) (Q13164 whole entry, looked up, the tested form may be a part): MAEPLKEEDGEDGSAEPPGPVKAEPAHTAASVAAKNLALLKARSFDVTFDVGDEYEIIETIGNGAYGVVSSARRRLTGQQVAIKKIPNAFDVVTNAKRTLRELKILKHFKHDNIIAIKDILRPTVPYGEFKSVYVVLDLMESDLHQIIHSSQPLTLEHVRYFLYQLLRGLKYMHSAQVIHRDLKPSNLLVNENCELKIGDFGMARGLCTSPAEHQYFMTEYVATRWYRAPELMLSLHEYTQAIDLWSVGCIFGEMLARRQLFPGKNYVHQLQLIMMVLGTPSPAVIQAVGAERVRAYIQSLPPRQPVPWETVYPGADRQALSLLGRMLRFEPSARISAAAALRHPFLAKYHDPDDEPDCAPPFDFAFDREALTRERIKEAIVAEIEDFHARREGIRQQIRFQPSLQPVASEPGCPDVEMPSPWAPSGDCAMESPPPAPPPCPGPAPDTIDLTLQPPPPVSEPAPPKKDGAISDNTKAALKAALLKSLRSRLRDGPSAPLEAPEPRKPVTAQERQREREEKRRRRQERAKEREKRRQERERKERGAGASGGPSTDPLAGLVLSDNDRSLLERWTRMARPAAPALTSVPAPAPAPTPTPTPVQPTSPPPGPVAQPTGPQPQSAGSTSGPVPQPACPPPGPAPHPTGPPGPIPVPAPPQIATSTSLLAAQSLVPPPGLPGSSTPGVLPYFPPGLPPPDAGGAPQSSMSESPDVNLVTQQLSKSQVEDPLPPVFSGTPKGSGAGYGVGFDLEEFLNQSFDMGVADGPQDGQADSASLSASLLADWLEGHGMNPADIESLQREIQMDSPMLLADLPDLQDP
Sequence of 6-phosphogluconate dehydrogenase, decarboxylating (Homo sapiens) (P52209 whole entry, looked up): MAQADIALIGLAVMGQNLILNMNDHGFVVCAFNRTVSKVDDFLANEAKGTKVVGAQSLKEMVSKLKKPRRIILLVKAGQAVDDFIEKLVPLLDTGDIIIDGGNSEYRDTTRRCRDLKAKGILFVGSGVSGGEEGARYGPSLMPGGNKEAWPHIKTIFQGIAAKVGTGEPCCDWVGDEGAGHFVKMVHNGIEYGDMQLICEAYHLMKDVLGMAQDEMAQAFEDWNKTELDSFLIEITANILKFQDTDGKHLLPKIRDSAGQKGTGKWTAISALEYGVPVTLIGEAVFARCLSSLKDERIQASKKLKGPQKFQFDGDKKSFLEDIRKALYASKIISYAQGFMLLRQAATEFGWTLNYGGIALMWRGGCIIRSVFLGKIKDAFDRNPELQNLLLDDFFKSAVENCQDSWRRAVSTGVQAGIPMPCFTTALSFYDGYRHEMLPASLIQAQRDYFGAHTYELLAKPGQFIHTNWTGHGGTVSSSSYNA
Sequence of NAD(+) hydrolase SARM1 (Homo sapiens) (Q6SZW1 whole entry, looked up): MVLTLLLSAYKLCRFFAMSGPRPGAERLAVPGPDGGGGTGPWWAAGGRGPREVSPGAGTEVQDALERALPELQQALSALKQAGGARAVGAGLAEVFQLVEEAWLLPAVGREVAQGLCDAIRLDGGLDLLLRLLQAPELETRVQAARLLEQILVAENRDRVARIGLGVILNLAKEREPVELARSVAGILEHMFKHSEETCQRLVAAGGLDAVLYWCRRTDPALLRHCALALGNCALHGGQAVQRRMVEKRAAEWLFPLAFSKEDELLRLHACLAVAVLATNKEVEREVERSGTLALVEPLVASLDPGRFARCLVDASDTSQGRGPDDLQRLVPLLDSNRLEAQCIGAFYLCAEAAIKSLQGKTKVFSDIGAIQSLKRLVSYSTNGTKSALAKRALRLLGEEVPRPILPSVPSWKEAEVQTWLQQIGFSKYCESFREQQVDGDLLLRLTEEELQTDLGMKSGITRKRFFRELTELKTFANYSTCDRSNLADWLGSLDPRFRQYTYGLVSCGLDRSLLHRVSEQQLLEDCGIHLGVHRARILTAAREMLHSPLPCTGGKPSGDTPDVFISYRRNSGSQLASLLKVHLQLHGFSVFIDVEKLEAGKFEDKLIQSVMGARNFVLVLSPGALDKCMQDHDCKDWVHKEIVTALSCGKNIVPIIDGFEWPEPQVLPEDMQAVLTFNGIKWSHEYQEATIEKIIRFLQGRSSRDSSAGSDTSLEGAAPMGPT

## O=C(O)c1cccnc1C(=O)O
[1]
  parasite load remaining: 83.9% (inactive)
  viability: 75.4%
[2]
  inhibition: 2.35% (inactive)
[3]
  red/green cell ratio (normalised): 0.71 (inactive)
[3]; [8]
  normalised cell number: 1.39
[3]; [9]
  normalised cell number: 0.99
[4]; [10]
  fold change: 0.98 (inactive) and 0.953 (inactive)
[4]; [11]
  fold change: 1.66 and 1.07
[4]; [12]
  cell count: 9820 and 8590
[4]; [13]
  cell count: 10000 and 9010
[5]
  luciferase signal: 84 AU (inactive)
[6]
  z-score: 0.32 (inactive) and -0.225 (inactive)

## COc1cc(-c2coc3cc(OCc4ccccc4)c(OC)c(O)c3c2=O)cc(OCc2ccccc2)c1OC
[2]
  inhibition: 16.5% (inactive)
[3]
  red/green cell ratio (normalised): 0.82 (inactive)
[3]; [8]
  normalised cell number: 1.05
[3]; [9]
  normalised cell number: 0.86

## CC1NC(=O)NC1=O (stereo not given)
[2]
  inhibition: -12% (inactive)
[3]
  red/green cell ratio (normalised): 0.85 (inactive)
[3]; [8]
  normalised cell number: 0.94
[3]; [9]
  normalised cell number: 0.79

## COc1cc(-c2coc3cc(OCc4ccccc4)c(OC)c(O)c3c2=O)cc(O)c1OC
[2]
  inhibition: 9.07% (inactive)
[3]
  red/green cell ratio (normalised): 0.97 (inactive)
[3]; [8]
  normalised cell number: 1.1
[3]; [9]
  normalised cell number: 1.07

## COc1ccc(-c2cc(=O)c3c(O)cc(O)c(-c4cc(-c5cc(=O)c6c(O)cc(O)cc6o5)ccc4OC)c3o2)cc1
[2]
  inhibition: 10.8% (inactive)
[3]
  red/green cell ratio (normalised): 0.98 (inactive)
[3]; [8]
  normalised cell number: 0.79
[3]; [9]
  normalised cell number: 0.78

## C=CCCCCCCCCCCCC(O)CC(O)CO (stereo not given) (tested in a mixture with another compound)
[2]
  inhibition: -8.17% (inactive)
[3]
  red/green cell ratio (normalised): 0.87 (inactive)
[3]; [8]
  normalised cell number: 1.32
[3]; [9]
  normalised cell number: 1.14

## O=C(O)[C@H](O)[C@@](O)(Cc1ccc(O)cc1)C(=O)O
[2]
  inhibition: 12.5% (inactive)
[3]
  red/green cell ratio (normalised): 1.3 (inactive)
[3]; [8]
  normalised cell number: 0.73
[3]; [9]
  normalised cell number: 0.94

## COc1cccc2c1CCC1CC(=O)CC[C@]21C (stereo not given in full)
[2]
  inhibition: -1.22% (inactive)
[3]
  red/green cell ratio (normalised): 0.76 (inactive)
[3]; [8]
  normalised cell number: 1
[3]; [9]
  normalised cell number: 0.76

## CN1C[C@H](C(=O)N[C@]2(C)O[C@@]3(O)[C@@H]4CCCN4C(=O)[C@H](Cc4ccccc4)N3C2=O)C[C@@H]2c3cccc4[nH]cc(c34)C[C@H]21
[1]
  parasite load remaining: 81.1% (inactive) and 61.1% (inactive) and 32.5% (inactive)
  viability: 69.3% and 88.9% and 89.9%
[2]
  inhibition: 6.21% (inactive)
[3]
  red/green cell ratio (normalised): 1.38 (inactive)
[3]; [8]
  normalised cell number: 1.07
[3]; [9]
  normalised cell number: 1.48
[4]; [10]
  fold change: 1.02 (inactive) and 0.955 (inactive) and 0.914 (inactive)
[4]; [11]
  fold change: 1.31 and 1.01 and 2.52
[4]; [12]
  cell count: 7530 and 7990 and 11700
[4]; [13]
  cell count: 7390 and 8360 and 12800
[7]
  remaining NAD: 10 nM (inactive)
[5]
  luciferase signal: 32 AU (inactive)
[6]
  z-score: -0.125 (inactive) and -0.835 (inactive)

## CC(=O)c1ccc[nH]1
[2]
  inhibition: 13.8% (inactive)
[3]
  red/green cell ratio (normalised): 0.97 (inactive)
[3]; [8]
  normalised cell number: 1.06
[3]; [9]
  normalised cell number: 1.03

## CC(=O)/C(=C\c1ccccc1)CC(=O)O
[2]
  inhibition: 3.72% (inactive)
[3]
  red/green cell ratio (normalised): 0.99 (inactive)
[3]; [8]
  normalised cell number: 1.18
[3]; [9]
  normalised cell number: 1.16

## CCC/C=C1\OC(=O)C2=C1CCC=C2
[2]
  inhibition: 3.63% (inactive)
[3]
  red/green cell ratio (normalised): 1.13 (inactive)
[3]; [8]
  normalised cell number: 0.83
[3]; [9]
  normalised cell number: 0.94

## O=c1ccc2ccc(O)cc2o1
[2]
  inhibition: 5.77% (inactive)
[3]
  red/green cell ratio (normalised): 0.88 (inactive)
[3]; [8]
  normalised cell number: 1.05
[3]; [9]
  normalised cell number: 0.93

## O=C(O)CCC(=O)OCC(NC(=O)C(Cl)Cl)C(O)c1ccc([N+](=O)[O-])cc1 (stereo not given)
[2]
  inhibition: 1.37% (inactive)
[3]
  red/green cell ratio (normalised): 1.01 (inactive)
[3]; [8]
  normalised cell number: 1.15
[3]; [9]
  normalised cell number: 1.16

## CC(C)CCCC(C)[C@H]1CCC2C3CC=C4CC(=O)CC[C@]4(C)C3CC[C@@]21C (stereo not given in full)
[2]
  inhibition: 11.7% (inactive)
[3]
  red/green cell ratio (normalised): 0.87 (inactive)
[3]; [8]
  normalised cell number: 1.01
[3]; [9]
  normalised cell number: 0.88

## CCCCCC1C(=O)CCC1CC(=O)OC (stereo not given)
[2]
  inhibition: 6.35% (inactive)
[3]
  red/green cell ratio (normalised): 0.86 (inactive)
[3]; [8]
  normalised cell number: 1.26
[3]; [9]
  normalised cell number: 1.08

## C[C@]12CC[C@@H](O)C[C@H]1CCc1ccccc12
[2]
  inhibition: -3.83% (inactive)
[3]
  red/green cell ratio (normalised): 1.08 (inactive)
[3]; [8]
  normalised cell number: 1.09
[3]; [9]
  normalised cell number: 1.17

## CCCCOc1cc(CC2CNC(=O)N2)ccc1OC (stereo not given)
[2]
  inhibition: 1.84% (inactive)
[3]
  red/green cell ratio (normalised): 1.01 (inactive)
[3]; [8]
  normalised cell number: 1.14
[3]; [9]
  normalised cell number: 1.15
[4]; [10]
  fold change: 0.994 (inactive) and 1.05 (inactive) and 0.91 (inactive)
[4]; [11]
  fold change: 1.87 and 1.3 and 0.769
[4]; [12]
  cell count: 10200 and 6130 and 8720
[4]; [13]
  cell count: 10300 and 5830 and 9590
[5]
  luciferase signal: 60 AU (inactive)
[6]
  z-score: 0.26 (inactive) and -0.055 (inactive)
